This is a sample that favours compounds with a hit; in the whole collection about 3% have one here.
PPC-1+TRAIL kill – kills PPC-1 cancer cells in the presence of TRAIL; cell killing (% activity), % at 4 µM or 5 µM; AID 1443; 220,000 compounds, 0.41% hits; PPC-1 cells + TRAIL, ATPLite viability luminescence;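 active means cell killing above 50% in the first pass at 4 µM, then a duplicate retest at 5 µM averaging 50% or more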;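 further: plate controls were cells with TRAIL plus DMSO for no effect and medium-only wells lacking cells for full effect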
TRAIL sens C8 – caspase-8 TRAIL sensitization; NB7+C8 cells + TRAIL, ATPlite viability luminescence; 360,000 compounds, 1% hits; inhibition (viability loss, TRAIL sensitization), % at 10 µM; AID 624354;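 active means compounds causing at least 50% loss of cell viability in the single-dose screen, relative to plate controls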
SENP7 inh – blocks the human protease SENP7 | Q9BQF6 | recombinant SENP7, Z-RLRGG-aminoluciferin luminescence, 40 min | inhibition, % at 5 µM | 330,000 compounds, 1.5% hits | AID 434973;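 active means inhibition above about 50% at the single test dose, limit read from the data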;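 further: plate controls were DMSO with enzyme for no effect and no enzyme buffer wells for full effect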
SENP8 block-1 – inhibitors of human SENP8 protease. recombinant SENP8, Nedd8 substrate fluorescence. inhibition, % at 20 µM. 360,000 compounds, 0.64% hits. AID 602440; in the data active means inhibition mostly above about 40%, no sharp cut-off; inactive means mostly below about 27%
Target sequence (Q96LD8 whole entry, looked up): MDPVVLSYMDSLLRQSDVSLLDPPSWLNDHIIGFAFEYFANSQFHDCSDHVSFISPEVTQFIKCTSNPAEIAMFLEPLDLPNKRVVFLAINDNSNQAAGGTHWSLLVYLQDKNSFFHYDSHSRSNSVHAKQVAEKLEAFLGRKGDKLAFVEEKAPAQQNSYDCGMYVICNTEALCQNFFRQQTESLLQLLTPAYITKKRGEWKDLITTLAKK
SENP6 block – SENP6 protease inhibition; Recombinant SENP6 catalytic domain, aminoluciferin luminescence; inhibition, % at 10 µM; 330,000 compounds, 1.8% hits; AID 2599;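 active means inhibition above about 50% at the single tested dose, limit read from the data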;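 further: plate controls were DMSO wells with enzyme for no effect and DMSO wells lacking enzyme for full effect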
SENP8 block-2 – blocks the human protease SENP8; purified SENP8, Z-RLRGG-aminoluciferin cleavage, luminescence; inhibition, % at 10 µM; 330,000 compounds, 1.2% hits; AID 2540; in the data active means inhibition above about 50%
SENP8 conf – confirmation of human SENP8 protease inhibitors; Recombinant SENP8, Z-RLRGG-aminoluciferin luminescence, 60 min; 6,200 compounds, 40% hits; inhibition, % at 12.5 µM; AID 488912; shares compounds with SENP7 inh;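 active means mean inhibition across replicates above about 50%, limit read from the data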
SENP6 conf – confirmation of human SENP6 protease inhibitors; shares compounds with SENP7 inh; AID 488915; recombinant SENP6, Z-RLRGG-aminoluciferin luminescence; inhibition, % at 12.5 µM; 6,200 compounds, 58% hits
SENP7 conf – confirmation of human SENP7 protease inhibitors; shares compounds with SENP7 inh; recombinant SENP7, Z-RLRGG-aminoluciferin luminescence, 40 min; inhibition, % at 12.5 µM; 6,200 compounds, 69% hits; AID 488917
Casp3 SENP sel – caspase-3 inhibition (SENP selectivity assay). shares compounds with SENP7 inh. purified caspase-3, Z-DEVD-aminoluciferin luminescence, 60 min. inhibition, % at 12.5 µM. 6,200 compounds, 60% hits;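 active means mean inhibition above about 50%, limit read from the data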;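 further: plate controls were enzyme with DMSO for no effect and wells without caspase-3 for full effect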
Target sequence (P42574 28-227 limits assumed): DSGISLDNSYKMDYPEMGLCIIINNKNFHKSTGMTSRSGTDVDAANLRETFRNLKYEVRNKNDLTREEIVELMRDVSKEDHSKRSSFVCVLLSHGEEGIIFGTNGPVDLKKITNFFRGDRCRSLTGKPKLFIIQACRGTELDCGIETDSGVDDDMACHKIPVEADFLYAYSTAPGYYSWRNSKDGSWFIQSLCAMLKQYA
SENP luc ctr – interferes with luciferase luminescence in SENP counter-screen | AID 488919 | Pre-incubated SENP8/Z-RLRGG-aminoluciferin, luciferase luminescence interference | 6,200 compounds, 39% hits | inhibition, % at 12.5 µM | shares compounds with SENP7 inh;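 active means mean inhibition above about 50% when retested at one dose, limit read from the data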;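 further: plate controls were DMSO wells with completed reaction for no effect and substrate without enzyme for full effect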
Starred values were filed as active, the others as inactive; i = inactive; / = no result given.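 How the source made its calls, unless noted: active means mean inhibition above about 50% in the one-dose retest (limit read from the data); inactive means the rest.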

SMILES | PPC-1+TRAIL kill | TRAIL sens C8 | SENP7 inh | SENP8 block-1 | SENP6 block | SENP8 block-2 | SENP8 conf | SENP6 conf | SENP7 conf | Casp3 SENP sel | SENP luc ctr
O=C(Nc1ccc2c(c1)CCC2)c1cc(F)cc(F)c1 | / | 5 | 77* | 4 | 72* | 70* | 39 | 78* | 95* | 65* | 22
Cc1ccc(NC2=C(N3CCOCC3)C(=O)c3ccccc3C2=O)cc1 | 4 | 56* | 35 | 71* | 80* | 68* | 72* | 83* | 72* | 88* | 29
Cc1ccc(NC2=Nc3ccccc3CS2)cc1 | 46 | 55* | 92* | 27 | 83* | 75* | 50 | 83* | 95* | 85* | 6
O=C(NNC(=O)c1ccc2ccccc2c1O)c1cccs1 | / | -3 | -2 | -196 | 26 | 9 | / | / | / | / | /
O=C(COc1coc(CN2CCc3ccccc32)cc1=O)Nc1cccc(F)c1 | / | -31 | -8 | 10 | 2 | 15 | / | / | / | / | /
Cc1c(NS(=O)(=O)c2cc(C(=O)OCC(=O)c3ccccc3F)ccc2Cl)c(=O)n(-c2ccccc2)n1C | / | 6 | / | 16 | / | / | / | / | / | / | /
CC1CCCCC12NC(=O)N(CC(=O)NCCc1ccc(F)cc1)C2=O (stereo unspecified) | / | -1 | -3 | 10 | -3 | -11 | / | / | / | / | /
COc1ccc(S(=O)(=O)Nc2cc(SCC(=O)O)c(O)c3ccccc23)cc1 | / | 44 | 31 | 40 | 76* | 51* | 30 | 59* | 13 | 10 | 16
CCN(CC)c1ccc(C(=O)OCC(=O)Nc2sccc2C#N)cc1 | -5 | -3 | 6 | -10 | 69* | 21 | 38 | 42 | 70* | 21 | 37
Oc1c(Br)cc(C2N=C(c3ccccc3)NO2)cc1Br (stereo unspecified) | 2 | -11 | 9 | -26 | 98* | 81* | -21 | 88* | 96* | 79* | 91*
Cc1csc(NC(=O)c2ccc3nc[nH]c3c2)n1 | / | 31 | 78* | 1 | 82* | 69* | 12 | 75* | 95* | 88* | 74*
COc1ccc(OCC(=O)N/N=C(\C)c2ccc(OC)cc2)cc1 | 10 | 2 | -6 | -1 | 3 | -8 | / | / | / | / | /
CCOc1cccc(-c2c(C(=O)N/N=C(\C)c3cccnc3)nnn2-c2nonc2N)c1 | / | 0 | -5 | 6 | -4 | -2 | / | / | / | / | /
O=C1CCCC(=NNC(=O)c2cc3ccccc3cc2O)C1 | / | 30 | 88* | -192 | 90* | 89* | 89* | 92* | 101* | 93* | 88*
COc1cc(/C=C(\C#N)c2nc3ccccc3[nH]2)cc(Br)c1OCc1ccccc1 | 36 | 22 | -1 | -295 | 11 | -1 | / | / | / | / | /
Nc1cn(C2OC(CO)C(O)C2O)c(=O)[nH]c1=O (stereo unspecified) | / | -8 | -3 | 8 | 1 | -5 | / | / | / | / | /
Nc1nc(CN2CCc3ccccc3C2)nc(Nc2ccccc2)n1 | 4 | 1 | 12 | 25 | 4 | 9 | / | / | / | / | /
Cc1ccc(O)c(-c2cc(-c3ccccc3F)[nH]n2)c1 | 22 | 11 | 55* | 23 | 62* | 57* | 66* | 72* | 92* | 28 | 14
CN1CCN(c2ccc(CNC(=O)c3ccc(-c4ccc(F)c(F)c4)c4ccoc34)cc2)CC1 | / | 23 | / | 2 | / | / | / | / | / | / | /
Cc1nc2ccc(NC(=O)c3ccccc3)cc2s1 | 27 | 8 | 1 | 2 | -11 | 4 | / | / | / | / | /
O=C(Nc1ccc(N2CCCC2)cc1)c1ccccc1F | 28 | -8 | 9 | 24 | -1 | 19 | / | / | / | / | /
COc1ccc(/C=C/C(=O)c2ccc3c(c2)OCO3)c(OC)c1 | 49 | 56* | 83* | -112 | 84* | 45 | 87* | 78* | 94* | 50 | 66*
FC(F)(F)c1cccc(-c2nc3nc(Cl)c(Cl)nc3[nH]2)c1 | 29 | 53* | 92* | -264 | 95* | 93* | 97* | 98* | 102* | 92* | 87*
COc1ccccc1-c1c(C#N)c(N)nc2c1CCc1ccccc1-2 | 18 | -11 | 78* | -394 | 96* | 78* | 7 | 8 | 12 | 3 | 3
COc1ccc(NC(=O)CSc2nnc(N)s2)cc1S(=O)(=O)N1CCCCC1 | / | -4 | -2 | 14 | -2 | -3 | / | / | / | / | /
SMILES | PPC-1+TRAIL kill | TRAIL sens C8 | SENP7 inh | SENP8 block-1 | SENP6 block | SENP8 block-2 | SENP8 conf | SENP6 conf | SENP7 conf | Casp3 SENP sel | SENP luc ctr
Clc1ccc2nc(N3CCCCC3)sc2c1 | 6 | 16 | 90* | 33 | 97* | 88* | 78* | 84* | 89* | 82* | 46
Cc1c(C(=O)Nc2nc3ccccc3[nH]2)oc2ccccc12 | 16 | 42 | 57* | -156 | 69* | 38 | -27 | 60* | 89* | 65* | 7
Cc1nc(NC(=O)c2ccccc2)sc1-c1csc(Nc2ccc(F)cc2)n1 | 5 | / | 20 | / | 45 | 48 | / | / | / | / | /
O=C(O)c1cccc(Nc2ncnc3ccccc23)c1 | -8 | 3 | -3 | -6 | 68* | 59* | 70* | 64* | 85* | 36 | 68*
COc1ccc(C2=NN3C(C2)c2ccccc2OC32C(=O)N(C)c3ccccc32)cc1 (stereo unspecified) | -25 | 0 | 80* | -452 | 91* | 79* | 12 | 4 | 14 | 8 | 5
CCN(C(=O)COC(=O)c1cc2ccccc2cc1OC)c1c(N)n(Cc2ccccc2)c(=O)[nH]c1=O | / | -9 | / | i | / | / | / | / | / | / | /
CCOc1ccc(N2C(=O)CSC2=S)cc1 | / | -6 | 9 | 6 | 17 | 3 | / | / | / | / | /
O=C1N=C(N2CCOCC2)S/C1=C1\C(=O)N(Cc2ccccc2)c2ccccc21 | 25 | -1 | -9 | 16 | 48 | -3 | / | / | / | / | /
CN(C)c1ccc(/C=N/n2ncc3ccccc32)cc1 | 43 | 51* | 2 | -252 | 76* | 68* | -5 | 85* | 97* | 70* | 43
COc1cccc(/C=N/Nc2cc(Cl)nc(C)n2)c1O | 26 | 9 | 23 | -26 | 28 | 10 | / | / | / | / | /
CC(C)(C)c1ccc(CC(=O)N2CCC2(C)C(=O)NS(=O)(=O)c2ccc(Cl)s2)cc1 (stereo unspecified) | / | -5 | / | 6 | / | / | / | / | / | / | /
O=C(/C=C/c1cccs1)Nc1nncs1 | 14 | 38 | 20 | 1 | 24 | 1 | / | / | / | / | /
